Most compounds without a hit are left out; they make up all but 2.8% or so of the library.
S2 tox: cell viability loss in ATXN counter-screen; hit rate 0.49% among 400,000; Potency, µM (top dose mostly 56.7 µM), most hits filed as cytotoxic; S2 cells (HEK-293 line with an ATXN2-luciferase reporter) viability, CellTiter-Fluor protease fluorescence, 24 h; also: nearly all actives have a fitted effect of over 40% in size
TGFb inhibitor: blocks TGF-b signaling | HepG2 CAGA-GFP TGF-b/SMAD3 reporter, GFP fluorescence, 18 h; TGF-beta stimulated, 500 pg/mL final | Potency, µM (top dose mostly 46.1 µM), actives largely listed as inhibitors | hit rate 1.2% among 410,000 | AID 588855; also: nearly all actives have a fitted effect of over 65% in size
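Inhibition of TGF-beta-driven CAGA-GFP reporter expression in HEPG2 cells is measured by cellular GFP fluorescence after 18 h stimulation with 500 pg/mL recombinant TGF-beta in 1% FBS medium at 37 degrees C.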
HepG2 tox-1: HepG2 cytotoxicity, counter-screen for TGF-b inhibitors. AID 588856. HepG2 CAGA-GFP viability, ATP luminescence, 18 h. hit rate 0.76% among 410,000. Potency, µM (top dose mostly 46.1 µM), most hits filed as cytotoxic
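HepG2 CAGA-GFP cells (1000/well, DMEM with 1% FBS) received compound, then TGF-beta at 500 pg/mL final, and were incubated 18 hours at 37 degrees C. Viability was read by CellTiter-Glo luminescence. Media-only wells were set as complete cell-killing and DMSO as no toxicity.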
ATXN2 expr inh: ATXN2 expression inhibition | HEK-293 ATXN2-luciferase reporter, luminescence, 24 h | Potency, µM (doses to about 57 µM), actives largely listed as inhibitors | hit rate 0.72% among 360,000; also: nearly all actives have a fitted effect of over 55% in size
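ATXN2-luciferase reporter cells (luciferase flanked by upstream and downstream ATXN2 gene portions) were treated 24 h at 37 °C with compounds at up to 57 uM. SteadyGlo luminescence gave expression; GF-AFC fluorescence gave viability.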
HTT cytoprotect: cytoprotection in Huntington HTT-Q103 PC12 cell model; AID 1471; PC12 HTT-Q103 induced, cytoprotection, ATP luminescence, 40 h; hit rate 0.14% among 230,000; Potency, µM (top dose mostly 56.4 µM), actives largely listed as activators; also: nearly all actives have a fitted effect of over 45% in size
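PC12 cells stably carrying ecdysone-inducible Htt exon 1 (Q103)–GFP were induced with 100 nM tebufenozide (final) alongside library compounds in a dose series. Cytoprotection was scored as retained ATP by ATPlite luminescence.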
HttQ103 aggreg: inhibitors of mutant huntingtin aggregate formation in PC12 cells. PC12 HttQ103-GFP aggregates, Acumen cytometry, 40 h. Potency, µM (highest dose often 46.1 µM), most hits filed as inhibitors. hit rate 1.1% among 220,000. AID 1688; also: nearly all actives have a fitted effect of over 60% in size
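Inducible Q103 Huntingtin exon 1–GFP PC12 line, 1500 cells/well in phenol red free DMEM with 5% equine and 5% calf serum. Tebufenozide 100 nM induced expression; compounds titrated; aggregates quantified by cytometry.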
TGFb confirm: confirmation of TGF-b signaling inhibitors in HepG2 reporter cells; shares compounds with TGFb inhibitor; HepG2 CAGA-GFP TGF-b reporter, GFP fluorescence, 18 h; cells stimulated with TGF-beta, 500 pg/mL; Potency, µM (titrated, usually from 46.1 µM), actives largely listed as inhibitors; hit rate 63% among 1,600; also: nearly all actives have a fitted effect of over 65% in size
HepG2 tox-2: toxic to HepG2 cells in TGF-b counterscreen; shares compounds with TGFb inhibitor; HepG2 CAGA-GFP viability, ATP luminescence, 18 h; cells stimulated with TGF-beta, 500 pg/mL; Potency, µM (top dose mostly 46.1 µM), usual class: inhibitors; hit rate 27% among 1,600; AID 720535; also: nearly all actives have a fitted effect of over 70% in size
CCL64 TGFb inh: TGF-b inhibition, CCL64 orthogonal assay. shares compounds with TGFb inhibitor. CCL64 CAGA-GFP reporter, TGF-b stimulated, GFP fluorescence, 18 h. Potency, µM (doses to about 46.1 µM), most hits filed as inhibitors. hit rate 41% among 1,600. AID 720536; also: nearly all actives have a fitted effect of over 65% in size
TGFb COP inh: TGF-b inhibition validated with COP promoter; shares compounds with TGFb inhibitor; HepG2 COP-GFP TGF-b reporter, GFP fluorescence, 18 h; cells stimulated by added recombinant TGF-beta; Potency, µM (highest dose often 46.1 µM), usual class: inhibitors; hit rate 3% among 1,600; AID 720537; also: nearly all actives have a fitted effect of over 70% in size
Numbers stand for hits; [ ] = dose if it differs, or a comment. Calls follow the shape of the dose curve; as a rule, active = well fitted curve in the direction sought with a large enough effect; inconclusive = small, poorly fitted or top-dose-only effect, or another doubt; inactive = no such curve, though single readings can be large; an effect the other way counts as inactive or inconclusive.

Results for C[C@@]12C[C@H](O)[C@@H]3[C@H](CCC4=CC(=O)CC[C@]43C)[C@H]1CC[C@@H]2c1csc(-c2ccccc2)n1 ?
HTT cytoprotect: inactive[10 µM]

How did COc1ccc(-c2[nH]ncc2-c2ccc(Cl)cc2)c(O)c1 do in these assays?
S2 tox: inactive; TGFb inhibitor: 10µM; HepG2 tox-1: inactive; ATXN2 expr inh: inactive; HTT cytoprotect: inactive[0.074 µM]; HttQ103 aggreg: inactive; TGFb confirm: inconclusive; HepG2 tox-2: inactive; CCL64 TGFb inh: inconclusive; TGFb COP inh: inactive

What do the screens show for `COc1ccc(-c2cc(=O)c3cc(O)ccc3o2)cc1`?
S2 tox: inactive; TGFb inhibitor: inactive; HepG2 tox-1: inactive; ATXN2 expr inh: inactive; HTT cytoprotect: inactive[10 µM]; HttQ103 aggreg: inactive[9.22 µM]

How did O=C(Nc1nnc(SCc2ccc(F)cc2)s1)c1ccccn1 do in these assays?
S2 tox: inconclusive; TGFb inhibitor: 1.6µM; HepG2 tox-1: inactive; ATXN2 expr inh: inconclusive; HTT cytoprotect: inactive; HttQ103 aggreg: inconclusive; TGFb confirm: inconclusive; HepG2 tox-2: inconclusive; CCL64 TGFb inh: 18µM; TGFb COP inh: inactive

How did CCN(CC)C(=O)[C@H]1C[C@H](CC(=O)NCc2cccc(C(F)(F)F)c2)C(=O)N2CCc3c([nH]c4cc(CCC(=O)N(C)C)ccc34)[C@]12C do in these assays?
S2 tox: inconclusive; TGFb inhibitor: inactive; HepG2 tox-1: inactive; ATXN2 expr inh: inactive

How did Cc1cccc(C)c1N(CC(O)Cn1c2ccccc2c2ccccc21)S(C)(=O)=O (stereo unspecified) do in these assays?
S2 tox: inconclusive; TGFb inhibitor: 10µM; HepG2 tox-1: inactive; ATXN2 expr inh: inconclusive; HTT cytoprotect: inactive; HttQ103 aggreg: inactive; TGFb confirm: 23.1µM; HepG2 tox-2: inconclusive; CCL64 TGFb inh: 23.1µM; TGFb COP inh: inactive

Results for Cc1ccc(-c2csc(N(CCO)CCCn3c(C(F)(F)F)nc4cc(C(F)(F)F)ccc43)n2)cc1 ?
S2 tox: inconclusive; TGFb inhibitor: 7.1µM; HepG2 tox-1: inactive; ATXN2 expr inh: inactive; TGFb confirm: 21µM; HepG2 tox-2: inactive; CCL64 TGFb inh: inconclusive; TGFb COP inh: inactive

How did C/C(CC(=O)Nc1ccc(Cl)c(C(F)(F)F)c1)=N\NC(=O)c1ccccc1O do in these assays?
S2 tox: inactive; TGFb inhibitor: 16µM; HepG2 tox-1: inactive; ATXN2 expr inh: inactive; HTT cytoprotect: inactive[10 µM]; HttQ103 aggreg: 16µM; TGFb confirm: inconclusive; HepG2 tox-2: inconclusive; CCL64 TGFb inh: inconclusive; TGFb COP inh: inactive

How did COc1ccc(OC)c(Nc2cc(C)c3ccccc3n2)c1 do in these assays?
S2 tox: inactive; TGFb inhibitor: inconclusive; HepG2 tox-1: inactive

How did O=C1C(=O)C(c2ccc(O)cc2O)Oc2cc(O)cc(O)c21 (stereo unspecified) do in these assays?
TGFb inhibitor: inactive; HepG2 tox-1: inactive

How did Cn1c(=O)[nH]c(=O)c2c1nc(N1CCNCC1)n2Cc1ccccc1 do in these assays?
S2 tox: inconclusive; TGFb inhibitor: inactive; HepG2 tox-1: inactive; ATXN2 expr inh: inactive

Results for O=C(CCCCCCNC(=O)c1cnc(N(c2ccccc2)c2ccccc2)nc1)NO ?
ATXN2 expr inh: inactive

What do the screens show for `CCOC(=O)C1=C(CC)Nc2ccccc2N/C1=N\S(=O)(=O)c1ccc2ccccc2c1`?
S2 tox: inactive; TGFb inhibitor: inactive; HepG2 tox-1: inactive; ATXN2 expr inh: inactive; HttQ103 aggreg: inconclusive

Results for CC(=O)Nc1cccc(-c2cc(NC=O)c3ncc(-c4cccc(C(C)=O)c4)n3c2)c1 ?
S2 tox: inactive; TGFb inhibitor: 2.8µM; HepG2 tox-1: inactive; ATXN2 expr inh: inactive; TGFb confirm: 6.5µM; HepG2 tox-2: inconclusive; CCL64 TGFb inh: inconclusive; TGFb COP inh: inactive

What do the screens show for `COc1ccc(-c2nc3ccc([N+](=O)[O-])cc3[nH]2)cc1`?
S2 tox: inactive; TGFb inhibitor: inactive; HepG2 tox-1: inactive; ATXN2 expr inh: inactive; HTT cytoprotect: inactive[0.074 µM]; HttQ103 aggreg: inconclusive

What do the screens show for `O=[N+]([O-])c1ccc(COc2ccc(-c3[nH]ncc3-c3ccc(Cl)cc3)c(O)c2)cc1`?
S2 tox: inconclusive; TGFb inhibitor: inconclusive; HepG2 tox-1: inactive; ATXN2 expr inh: inconclusive; HTT cytoprotect: inactive[10 µM]; HttQ103 aggreg: inactive

Results for CC(NC(=O)C1CCN(CCOc2ccc(Cl)cc2)CC1)c1cccc2ccccc12 (stereo unspecified) ?
S2 tox: inconclusive; TGFb inhibitor: 6.3µM; HepG2 tox-1: 11µM; ATXN2 expr inh: inconclusive; TGFb confirm: 26µM; HepG2 tox-2: 18µM; CCL64 TGFb inh: inconclusive; TGFb COP inh: inactive

Results for NC(=O)COc1ccccc1C(=O)Nc1ccccc1 ?
TGFb inhibitor: inactive; HepG2 tox-1: inactive

What do the screens show for `COc1ccc(NC(=O)Nc2ccc(O)c3ccccc23)cc1`?
S2 tox: inconclusive; TGFb inhibitor: 6.31µM; HepG2 tox-1: inactive; ATXN2 expr inh: inconclusive; TGFb confirm: inconclusive; HepG2 tox-2: inactive; CCL64 TGFb inh: 16.4µM; TGFb COP inh: inactive

Source: PubChem
